Potency and affinity values are given separately.

This test deals with Cryptococcus neoformans. As to conditions: Concentration 32 ug.mL-1; ASSAY_TEST Inhibition of Fungal Growth; detection method Resazurin; Absorption (OD600-OD570); plate type 384well; NBS; CORNING #3640.
Regarding `Cc1ccc(C)c(NC(=O)Cn2nc3cc(C)nc(Nc4ccc(F)cc4)n3c2=O)c1`, the Inhibition is -16.31%.

For `COc1cc(OC)c(NC(=O)Cn2nc3c(Oc4cccc(C)c4C)nccn3c2=O)cc1Cl`, the Inhibition was -9.4%.

Consider `CCOC(=O)N1CCN(C(=O)CCc2nnc3c4cc(-c5ccccc5)nn4ccn23)CC1`, for which the Inhibition is listed as -14.62%.

With `COc1ccccc1-n1ccn2c(SCc3cc(C)ccc3C)nnc2c1=O`, the Inhibition was -7.82%.

`Cc1ccc(Sc2nccn3c(=O)n(CC(=O)N4CCN(c5ccc(F)cc5)CC4)nc23)c(C)c1`: the Inhibition was -106.74%.

For `COc1cccc(NC(=O)Cn2nc3c(N4CCCC4)nccn3c2=O)c1`, the Inhibition is reported as -12.87%.

Turning to `CCc1ccccc1Sc1nccn2c(=O)n(CC(=O)NCc3ccc(OC)cc3)nc12`, the Inhibition was -1.62%.

As to `O=S(=O)(c1ccc2nncn2c1)N(Cc1ccccc1F)c1ccc(F)c(F)c1`, the Inhibition was -2.71%.

In the case of `COc1cccc(Sc2nc3ccccc3n3c(=O)n(CC(=O)Nc4cccc(F)c4)nc23)c1`, the Inhibition is -25.49%.

As for `O=C(Cn1nc2c3cc(-c4ccccc4)nn3ccn2c1=O)N1CCN(c2ccccc2F)CC1`, the Inhibition was -28.45%.

With `CCOC(=O)c1ccc(NC(=O)Cn2nc3c(SC4CCCCC4)nccn3c2=O)cc1`, the Inhibition is reported as -30.92%.

With `Cc1ccc(NC(=O)CSc2nnc3ccc(C(=O)Nc4cccc(F)c4)cn23)c(C)c1`, the Inhibition is listed as -2.98%.

`O=c1c2sccc2n2c(=O)n(Cc3cccc(Cl)c3)nc2n1CCc1ccccc1`: the Inhibition was -33.74%.

As for `CCCCOc1ccc(-c2cc3c4nnc(SCC(=O)Nc5cccc(C#N)c5)n4ccn3n2)cc1`, the Inhibition is recorded as -23.71%.

As for `COc1ccc(NC(=O)Cn2nc3c4c5c(sc4ncn3c2=O)CCCC5)cc1`, the Inhibition is reported as -17.73%.

For `COc1ccccc1-n1ccn2c(SCc3ccc(Cl)cc3)nnc2c1=O`, the Inhibition is -13.63%.

With `O=C(CSc1nnc2c(=O)n(-c3cccc(F)c3)ccn12)c1ccc(F)cc1`, the Inhibition was -7.94%.

As to `Cc1ccc(NC(=O)Cn2nc3ccc(SCc4ccc(Cl)cc4)nn3c2=O)cc1`, the Inhibition is -7.75%.

As for `O=c1n(Cc2ccc3c(c2)OCO3)nc2c(S(=O)(=O)N3CCCCC3)cccn12`, the Inhibition is on record as -6.79%.

Regarding `O=C(CSc1nnc2c(=O)n(-c3ccc(F)cc3)ccn12)N1CCN(c2ccc(F)cc2)CC1`, the Inhibition is -6.2%.

For the compound `COc1ccc(-c2cc3c4nnc(CCC(=O)NCCc5ccccc5)n4ccn3n2)cc1`, the Inhibition is -16.37%.

Turning to `CCCNC(=O)Cn1nc2nc(Nc3ccc(F)cc3)ccn2c1=O`, the Inhibition was -13.31%.

On to `COC(=O)c1ccccc1NC(=O)Cn1nc2c(Oc3cccc(OC)c3)nccn2c1=O`, for which the Inhibition is given as -7.59%.

On to `Cc1cc(C)cc(Nc2nc(C)cc3nn(CC(=O)Nc4cc(F)cc(F)c4)c(=O)n23)c1`, for which the Inhibition is -10.24%.

As to `COc1cccc(Sc2nc3ccccc3n3c(=O)n(CC(=O)Nc4cc(C)cc(C)c4)nc23)c1`, the Inhibition is -11.67%.

Turning to `Cc1ccc(Sc2nccn3c(=O)n(CC(=O)Nc4cc(Cl)ccc4C)nc23)c(C)c1`, the Inhibition is reported as -16.92%.

`COc1cccc(-n2ccn3c(SCC(=O)NCc4ccc(C)cc4)nnc3c2=O)c1`: the Inhibition is listed as -8.56%.

For the compound `CCOc1ccc(C(=O)Cn2nc3n(CCC(C)C)c(=O)c4sccc4n3c2=O)cc1`, the Inhibition was -12.75%.

Consider `O=c1c2sccc2n2c(=S)[nH]nc2n1CC1CCCO1` (stereo not given), for which the Inhibition is recorded as -5.63%.

As to `Cc1ccc(-c2ccc3nn(Cc4cccc(Cl)c4)c(=O)n3n2)cc1C`, the Inhibition is recorded as -10.16%.

In the case of `Cc1cc(C)cc(NC(=O)Cn2nc3n(C)c(=O)c4c(c(-c5ccccc5)cn4C)n3c2=O)c1`, the Inhibition was -5.54%.

As for `CC1CCCN(c2nccn3c(=O)n(CC(=O)Nc4ccc(Br)cc4F)nc23)C1` (stereo not given), the Inhibition is reported as -8.97%.

Take `Cc1ccccc1Nc1cc(C)n2c(=O)n(CCOc3ccc(F)cc3)nc2n1`: the Inhibition was -5.27%.

In the case of `CCOC(=O)c1ccc(NC(=O)Cn2nc3c4cc(-c5ccc(C)cc5)nn4ccn3c2=O)cc1`, the Inhibition was -28.56%.

`N#Cc1cccc(NC(=O)Cn2nc3c(Oc4ccccc4)nccn3c2=O)c1`: the Inhibition is -6.48%.

As for `CCCn1c(=O)c2ccc(C(=O)NC3CCCCC3)cc2n2c(=O)n(CC#N)nc12`, the Inhibition is on record as -10.2%.

In the case of `CCCCn1c(=O)c2sccc2n2c(=O)n(CC(=O)N3CCCC(C(=O)OCC)C3)nc12` (stereo not given), the Inhibition was -9.46%.

Consider `O=C(NCc1ccccc1)c1ccc2nn(CC(=O)N3CCN(c4ccccc4F)CC3)c(=O)n2c1`, for which the Inhibition is given as -15.87%.

Take `COC(=O)c1ccccc1NC(=O)CSc1nc2ccccc2n2c(C(C)C)nnc12`: the Inhibition is recorded as -7.61%.

Consider `COc1ccccc1-n1ccn2c(SCC(=O)Nc3ccc4c(c3)OCO4)nnc2c1=O`, for which the Inhibition is -4.47%.

The values are drawn from ChEMBL document CHEMBL4513146, “CO-ADD screening of Karazin Kharkiv National University (Ukraine) compounds”.
